In PubChem BioAssay AID504647 (National Center for Advancing Translational Sciences (NCATS), 2011):
This is one part of the list. Activity calls are given as the source filed them. The rule behind the calls is not given here.

Assay: Assay for Inhibitors of Influenza NS1 Protein Function: Influenza virus replication assay in MDCK cells infected with virus A/PR/8/34
Details: MDCK infected influenza A/PR/8/34, virus titer TCID50, at 5 µM; viability: measured here: MDCK cell viability, stronger effect = higher value; virus titer (log TCID50): stronger effect = lower value
Description: NIH Chemical Genomics Center [NCGC]
NIH Molecular Libraries Probe Centers Network [MLPCN]
Assay Submitter (PI): Daniel Engel
Influenza is a world-wide public health problem and emerging forms of the virus have the potential to cause a pandemic of equal or greater magnitude to the outbreaks recorded in 1918, 1957 or 1968. Vaccine development is proceeding and there also exist two classes of anti-influenza compounds. However these therapeutic modalities are neither fully effective nor widely enough available to fulfill global needs. In addition their potential usefulness against newly emergent strains is not known. Efforts are needed to develop novel agents against influenza virus, including broad-spectrum agents. Identification of small molecules that inhibit NS1 function either directly or by interfering with specific cellular pathways may be a key to increasing our defense against the virus.
We have miniaturized and optimized a cell based assay in which NS1 from influenza A is expressed in the budding yeast S. cerevisiae. NS1 is a multi-functional protein that counters the host innate immune response and facilitates viral versus cellular gene expression. Expression of NS1 causes a pronounced slow growth phenotype in yeast due to its intrinsic molecular activities. Small molecules that suppress the slow growth phenotype can be identified by a straightforward growth recovery assay using optical density (OD) as the measurement. The same yeast strain not expressing NS1 was used as positive control in the yeast growth recovery assay. The present experiment attempted to confirm the activity of compounds observed in the primary screen.
This assay confirms the activity of compounds from the primary screen by measuring their affect on viral replication.
Protocol details are given in Basu et al. J. Vir. 83(4):1881-1891 2009. […] All media and sera were from Invitrogen. […] Confluent cell monolayers were infected at a multiplicity of infection (MOI) of 0.1 for 48 h in the presence or absence of 5uM compound. Compounds were added at the beginning of infection and were present throughout the infection. After 48 h virus titers were determined by standard TCID50 analysis.

Row | SMILES | viability [%] | virus titer (log TCID50)
1 | O=c1cc(O)nc(SCc2ccccc2Cl)[nH]1 | 104 | 7.66 log10 TCID50 (inactive)
2 | CCCc1cc(=O)[nH]c(SCC(=O)c2cc(C)n(CCC)c2C)n1 | 95.4 | 7.5 log10 TCID50 (active)
3 | Cc1ccc(Cn2c(C)nc3c(c2=O)c2nc4ccccc4nc2n3Cc2ccco2)cc1 | 101 | 7.5 log10 TCID50 (active)
4 | Cc1cc(C)c2cc(CN(Cc3nnnn3Cc3ccc(F)cc3)C3CCCC3)c(=O)[nH]c2c1 | 103 | 8.5 log10 TCID50 (inactive)
5 | O=C1c2cccc(OCC(=O)N3N=C(c4cccs4)CC3c3ccc(F)cc3)c2CCN1Cc1ccccc1 (stereo not given) | 91 | 8.5 log10 TCID50 (inactive)
